From PMC4336329 (PLoS ONE, 2015)
Hit rate of the full screen: of about 310,000 compounds, about 14,000 (4.5%) showed an effect of 50% or more. Effects have a minus sign here. Only a selection was taken, and strong results are over-represented in it overall.

These molecules were tested against human ether-à-go-go-related gene (hERG) potassium channel (human, UniProt Q12809) (assay: primary screen, population patch clamp on CHO cells stably expressing hERG; higher = less effect of the substance).
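Further: peak tail current of the secondary pulse compared with the same well before compound.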

Sequence of human ether-à-go-go-related gene (hERG) potassium channel (Q12809 whole entry, looked up): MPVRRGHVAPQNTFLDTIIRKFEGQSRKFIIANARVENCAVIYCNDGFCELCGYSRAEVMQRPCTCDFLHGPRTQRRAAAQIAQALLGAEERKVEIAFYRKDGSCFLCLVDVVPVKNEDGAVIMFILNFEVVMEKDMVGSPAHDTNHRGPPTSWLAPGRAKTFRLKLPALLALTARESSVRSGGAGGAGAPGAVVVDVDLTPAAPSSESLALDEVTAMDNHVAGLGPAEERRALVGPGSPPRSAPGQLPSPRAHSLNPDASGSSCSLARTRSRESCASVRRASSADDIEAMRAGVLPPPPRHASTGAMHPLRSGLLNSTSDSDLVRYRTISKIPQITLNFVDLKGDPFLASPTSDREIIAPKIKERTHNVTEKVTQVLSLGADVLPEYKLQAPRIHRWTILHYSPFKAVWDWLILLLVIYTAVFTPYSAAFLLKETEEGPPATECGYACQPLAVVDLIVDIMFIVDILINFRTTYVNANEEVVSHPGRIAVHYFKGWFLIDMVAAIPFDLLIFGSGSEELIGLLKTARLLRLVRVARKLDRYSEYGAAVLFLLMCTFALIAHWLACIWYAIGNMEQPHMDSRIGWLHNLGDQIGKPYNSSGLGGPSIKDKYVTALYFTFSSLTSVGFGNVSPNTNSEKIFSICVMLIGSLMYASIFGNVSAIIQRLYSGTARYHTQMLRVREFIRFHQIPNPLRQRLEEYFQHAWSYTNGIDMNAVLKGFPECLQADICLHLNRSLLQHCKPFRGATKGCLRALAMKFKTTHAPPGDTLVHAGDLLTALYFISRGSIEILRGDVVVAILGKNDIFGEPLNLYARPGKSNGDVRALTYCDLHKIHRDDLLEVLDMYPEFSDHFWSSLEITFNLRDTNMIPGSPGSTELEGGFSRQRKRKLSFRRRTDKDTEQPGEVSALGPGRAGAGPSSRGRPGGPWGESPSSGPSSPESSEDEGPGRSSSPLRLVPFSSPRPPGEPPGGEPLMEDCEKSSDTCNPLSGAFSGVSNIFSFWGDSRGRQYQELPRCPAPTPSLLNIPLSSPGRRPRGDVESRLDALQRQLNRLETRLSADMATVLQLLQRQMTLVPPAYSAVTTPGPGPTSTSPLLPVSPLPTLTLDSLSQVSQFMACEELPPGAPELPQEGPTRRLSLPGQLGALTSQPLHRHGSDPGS

Row | SMILES | hERG current change (%, negative = inhibition) at 10uM [%]
1 | Cc1ccc(CN2CCN(Cc3ccccc3)C(CCO)C2)s1 (centres unmarked) | -62.8
2 | CCOC(=O)CN1C(=O)S/C(=C/c2ccc(C)o2)C1=O | -72.7
3 | Nc1c(C(=O)NCCN2CCOCC2)c2nc3ccccc3nc2n1-c1ccc2c(c1)OCO2 | -33.5
4 | O=C(CSc1nc2cc(C(=O)O)ccc2c(=O)n1-c1ccc(F)cc1)Nc1ccc(F)c(F)c1F | 1.54
5 | CN(C)CCN(Cc1ccccc1)c1ccccn1.Cl | -48.6
6 | COc1ccccc1N1CCN(CCC(=O)Nc2cccc(Cl)c2)CC1.Cl | -62.8
7 | CCN(CC)CCCNC(=O)c1sc2ncn(CC(=O)Nc3ccc(C)c(Cl)c3)c(=O)c2c1C | -13
8 | N#Cc1ccccc1CSc1nc2ccsc2c(=O)n1Cc1ccccn1 | -10.9
9 | CCOc1ccc(CN2CCN(CCCc3ccccc3)C(CCO)C2)cc1 (centres unmarked) | -75.5
10 | OCc1nc2ccccc2n1CCCOc1ccc(Br)cc1 | -36.8
11 | Cc1ccc(CC(=O)N2CCN(Cc3ccccc3)CC2)cc1 | 4.07
12 | CC(C)c1nc2oc3c(N(C)CCO)ncnc3c2c2c1CCC2 | -28.1
13 | O=C(Cn1cnc([N+](=O)[O-])c1)Nc1ccccc1C(F)(F)F | -14.3
14 | O=C(CN1CCCCCC1)N/N=C/c1ccc(Cl)c(Cl)c1 | -60
15 | COc1ccc(CNC(=O)C(c2ccc(C)o2)N(C(=O)c2csnn2)c2ccc(C(C)C)cc2)cc1 (centres unmarked) | -42.9
16 | O=C(NCCN1CCOCC1)c1ccc([N+](=O)[O-])cc1[N+](=O)[O-] | -0.151
17 | C=CCc1c(C)nc(C)nc1N/N=C/c1ccc([N+](=O)[O-])cc1.Cl | -56.3
18 | COc1ccc(-c2cc(C)no2)cc1S(=O)(=O)NCCCN1CCN(c2ccccc2)CC1 | -68
19 | CCCCNC(=O)Nc1ccc(Br)cn1 | -16.2

Row | SMILES | hERG current change (%, negative = inhibition) at 10uM [%]
20 | COc1ccc(CCn2c(=N)c(C(=O)NCC3CCCO3)cc3c(=O)n4cccc(C)c4nc32)cc1 (centres unmarked) | -79.7
21 | O=C(Nc1ccccn1)C1COc2ccccc2O1 (centres unmarked) | 16.1
22 | O=C(CS(=O)(=O)c1c[nH]c2ccccc12)Nc1ccc(F)cc1 | -21.8
23 | Cc1ccc(NC(=O)CC(C(=O)O)c2ccccc2)cc1 (centres unmarked) | 8.15
24 | O=c1cc(-c2ccccc2)oc2ccc(O)cc12 | -9.74
25 | COc1ccc(NC(=S)N2CCN(C/C=C/c3ccccc3)CC2)cc1 | -24.1
26 | O=C(C[n+]1cn(C(F)F)c2ccccc21)c1ccc(OC(F)F)cc1.[Br-] | -74.9
27 | CCOc1ccc(CN2CCN(C(=O)c3cccc(F)c3)CC2)cc1.O=C(O)C(=O)O | -62
28 | CN1CCN(S(=O)(=O)c2ccc3c(c2)OCCO3)CC1 | 12.1
29 | O=C1NC(=S)N/C1=C/c1cccn1-c1ccc([N+](=O)[O-])cc1 | 12.8
30 | COc1ccc(NS(=O)(=O)c2ccc(OCC(=O)N3CCOCC3)cc2)cc1Cl | 8.46
31 | COCCN(C(=O)CCC(=O)Nc1nccs1)C(C(=O)NC(C)(C)C)c1ccc(C)cc1 (centres unmarked) | 5.03
32 | CCOC(=O)C(CC)/C(C)=N\NC(=O)c1cccc(C)c1 (centres unmarked) | 35.5
33 | CCOc1ccc(-c2cc(C(=O)NCCCn3ccnc3)c3cc(Br)ccc3n2)cc1 | 7.06
34 | Cc1nn(Cc2ccc(Cl)cc2)c(Cl)c1/C=N/NC(=O)c1cccnc1 | -45.2
35 | O=C(Nc1cccc(C(=O)N2CCN(Cc3ccccc3)CC2)c1)c1ccccc1 | -16.7
36 | COC(=O)[C@@H](NC(=O)N(C1CCCCC1)C1CCCCC1)C(C)C | -7.86
37 | CCC1(C)N=C(c2ccc3c(c2)OCO3)CC(c2ccccc2O)N1 (centres unmarked) | 2.42
38 | N#Cc1ccc(C(=O)OCCCc2cc3ccccc3c(=O)o2)cc1 | -69.4

Row | SMILES | hERG current change (%, negative = inhibition) at 10uM [%]
39 | O=c1c2ccccc2nc(/C=C/c2ccc([N+](=O)[O-])cc2)n1CCCO | -57.4
40 | Cc1ccc2[nH]c(=O)c(CC(=O)O)c(-c3ccccc3)c2c1 | 17.7
41 | CC(C)(C)c1ccc(S(=O)(=O)NCc2ccc(C(=O)NCC3CCCO3)cc2)cc1 (centres unmarked) | 13.8
42 | Cc1ccc(C)c(N2CCN(CC(=O)Nc3ccc([N+](=O)[O-])cc3C(=O)Nc3ccccc3F)CC2)c1 | -18
43 | CCOc1ccc(Oc2ccc(C(F)(F)F)cc2NC(=O)C2=COCCO2)cc1 | 13.6
44 | CN(C)c1nc(N(C)C)nc(N(C#N)CCCl)n1 | 8.89
45 | CC1=CCC2C(=O)N(c3ccc(OC(=O)c4ccco4)cc3)C(=O)C2C1 (centres unmarked) | 12
46 | O=C(NCc1cccnc1)c1ccccc1-c1ccccc1 | -0.462
47 | CC(NC(=O)C(=O)NCCCn1ccnc1)c1ccccc1 (centres unmarked) | 15.6
48 | COc1ccccc1N1C(=O)c2ccc(C(=O)Nc3cccc(C(C)=O)c3)cc2C1=O | 1.69
49 | O=C(NCc1ccc(Cl)cc1)C(=O)Nc1nccs1 | 20.7
50 | CCc1sc(C(=O)Nc2cc(S(=O)(=O)N3CCOCC3)ccc2OC)cc1C | 7.24
51 | CC(C)[C@H](NC(=O)c1ccco1)C(=O)NCc1ccccc1 | 25.1
52 | COc1ccccc1NC(=O)C(=O)N(c1cccnc1)C(C(=O)NC(C)(C)C)c1ccccc1 (centres unmarked) | 18.7
53 | CC(c1ccon1)N(C)C(=O)CCc1nnc(Cc2ccc(-c3ccccc3)cc2)o1 (centres unmarked) | -21.7
54 | CC(C)CN1CCN(Cc2nc(C(C)C)cs2)CC1CCO (centres unmarked) | 1.27
55 | C/C(=N/NC(=O)c1ccc(Cl)cc1Cl)c1cccnc1 | 16.4
56 | O=C(O)Cc1cccc2ccccc12 | 16.6
